FLuc counter: firefly luciferase modulation, counter-screen for miR-21 project; P08659; purified FLuc, Km substrates, luminescence inhibition; Potency, µM (doses to about 57.5 µM), inactives show top-dose activity change, negative = inhibition, most hits filed as inhibitors; hit rate 6.9% among 360,000; AID 588342;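 note: plate controls were vehicle for no effect and reference inhibitor for full effect; nearly all actives have a fitted effect of over 55% in size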
Target sequence (P08659 whole entry, looked up): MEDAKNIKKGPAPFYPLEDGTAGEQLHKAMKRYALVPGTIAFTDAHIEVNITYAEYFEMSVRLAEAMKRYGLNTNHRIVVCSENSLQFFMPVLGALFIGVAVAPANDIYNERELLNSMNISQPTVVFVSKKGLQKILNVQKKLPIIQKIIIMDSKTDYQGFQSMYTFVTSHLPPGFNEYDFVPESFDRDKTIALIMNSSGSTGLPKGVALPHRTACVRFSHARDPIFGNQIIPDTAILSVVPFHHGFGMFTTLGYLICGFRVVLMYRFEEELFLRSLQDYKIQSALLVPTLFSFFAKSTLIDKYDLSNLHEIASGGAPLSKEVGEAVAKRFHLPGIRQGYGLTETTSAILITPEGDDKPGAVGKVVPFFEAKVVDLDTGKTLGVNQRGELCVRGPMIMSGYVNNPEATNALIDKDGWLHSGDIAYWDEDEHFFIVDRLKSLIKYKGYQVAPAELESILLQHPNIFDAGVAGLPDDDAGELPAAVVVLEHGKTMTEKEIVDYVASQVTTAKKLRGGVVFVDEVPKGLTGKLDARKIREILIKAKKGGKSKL
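Purified P. pyralis luciferase, 10 nM final, with Km-level 10 uM D-luciferin and 10 uM ATP in 50 mM Tris acetate pH 7.5, 10 mM Mg acetate, 0.01% Tween-20, 0.05% BSA; 6-point qHTS titration about 60 µM downward; luminescence read.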
ELG1 DNA repair: inhibitors of ELG1-dependent DNA repair in HEK293T cells; HEK293T ELG1-luciferase reporter, luminescence, 16 h; DNA damage induced by 5-fluorouridine; Potency, µM (doses to about 46.1 µM), without a hit: at the highest dose activity change, negative = inhibition, actives largely listed as inhibitors; hit rate 2.3% among 330,000; AID 504467; note: % is set by controls: 0 for no effect and ±100 for the full control effect; nearly all actives have a fitted effect of over 55% in size
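Cells (2,000 per well) received 5-fluorouridine plus test compound or DMSO and were incubated 16 hr at 37 °C, 5% CO2. Luciferase activity was read by luminescence 30 min after ONE-Glo addition; signal suppression marked inhibition of damage-induced ELG1 function.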
SMN2 splice enh: SMN2 splice variant enhancement; Potency, µM (doses to about 46.1 µM), for inactives: at the highest dose activity change, positive = activation, usual class: activators; AID 1458; hit rate 2.8% among 210,000; HEK293 SMN2-luciferase splicing reporter, luminescence, 30-36 h; note: % of control where 0% means no effect; nearly all actives have a fitted effect of over 55% in size
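HEK293 cells carry an SMN2 […]–luciferase reporter in which exon 7 inclusion puts luciferase in frame. Cells were plated 10-12 h before compound addition, then incubated 30-36 h at 37C. ONE-Glo luminescence was read; sodium butyrate at 4.5 mM final served as control.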
ELG1 genotoxic: genotoxicity induction in ELG1-luciferase HEK293T cells; HEK293T ELG1-luciferase reporter, luminescence, 16 h; Potency, µM (titrated, usually from 46 µM), inactives show top-dose activity change, positive = activation, most hits filed as activators; hit rate 1.3% among 330,000; AID 504466; note: % of control where 0% means no effect; nearly all actives have a fitted effect of over 60% in size
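HEK293T cells expressing luciferase-tagged ELG1 were treated with compound or DMSO for 16 hr at 37°C. Luciferase activity was then read after 30 min with ONE-Glo at room temperature; rising signal flags genetic stress.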
Rab9 prom act: Rab9 promoter activation; Huh7 Rab9 promoter-luciferase reporter, luminescence, 24 h; hit rate 2.8% among 320,000; Potency, µM (doses to about 9.22 µM), for the others: at the highest dose activation, negative = inhibition, most hits filed as activators; note: % of control where 0% means no effect; nearly all actives have a fitted effect of over 60% in size
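Steps: seed 1500 Huh7 Rab9-luc cells per well, rest 2 h at 37 °C; add compound in DMSO; incubate 24 h; add luciferase reagent, 10 min ambient; read luminescence.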
NPC1 promoter act: activators of NPC1 promoter; Huh7 NPC1 promoter luciferase reporter, 24 h; Potency, µM (doses to about 9.22 µM), inactives show top-dose activation, hits mostly activators; hit rate 2.4% among 320,000; AID 485313; note: % of control where 0% means no effect; nearly all actives have a fitted effect of over 60% in size
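Huh7 cells stably carrying NPC1 promoter–luciferase, plated in Opti-MEM with 10% FBS for 2 h, were exposed to compound in DMSO for 24 h at 37 °C; luciferase reagent was added for 10 min and luminescence read.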
* = called active by the depositor; ? = inconclusive; / = no result shown; ! = a repeat was not active; [ ] = another dose, or the depositor's remark. The list is not random: actives were taken first. Their share in the collection is about 9.2%. Calls come from the whole dose curve; as a rule, active = well fitted curve in the direction sought with a large enough effect; inconclusive = small, poorly fitted or top-dose-only effect, or another doubt; inactive = no such curve, though single readings can be large; an effect the other way counts as inactive or inconclusive. Potency is the fitted concentration of half-maximal effect.

SMILES | FLuc counter | ELG1 DNA repair | SMN2 splice enh | ELG1 genotoxic | Rab9 prom act | NPC1 promoter act
CC(C)=NNc1ncnc2nc[nH]c12 | / | / | 6%[9.22 µM] | / | / | /
CCc1nc(Nc2ccc3c(c2)OCCO3)c2oc3ccccc3c2n1 | 27µM* | ? | -42% | -13% | -4% | -1%
CCc1ccc(N(CC)C(=O)c2cc3c(=O)oc4ccc(C)cc4c3s2)cc1 | 3% | / | -2% | / | / | /
CC(=O)c1ccc(N/C=C/C(=O)c2ccc(Br)cc2)cc1 | -5% | ? | / | 6.5µM* | 4µM* | 2.8µM*
CSc1nc(C)cc(Nc2ccc(O)c(CN3CCCCC3)c2)n1 | / | / | -4%[9.22 µM] | / | / | /
Cc1ccc(C)c(N2CCN(C(=O)CCS(=O)(=O)c3cc4c(cc3Cl)NC(=O)CO4)CC2)c1 | 0% | / | / | / | / | /
Cc1ccccc1NC(=S)c1nc2ccccc2[nH]1 | 11µM* | ? | 29% | 7% | 27% | 25%
COc1ccc(NC(=S)NCc2cccnc2)cc1 | -2% | 13% | / | 4% | -7% | -3%
CCCC(=O)Nc1nc2ccc(OCC)cc2s1 | 11µM* | ? | 22µM* | ? | 2.2µM* | 2.8µM*
O=c1c2c(nc3cc(-c4ccc(Br)cc4)[nH]n13)CCCC2 | 7% | -13% | / | -3% | -2% | -3%
CCCCN(C)C(=O)C(Cc1ccccc1)NS(=O)(=O)c1ccc2c(c1)c(=O)n(C)c(=O)n2C (stereo unspecified) | -6% | 15µM* | 13% | -15% | -8% | -3%
CCn1c(NC(=S)Nc2ccccc2)nc2ccccc21 | 3.4µM* | ? | 25% | 3% | ? | ?
CC(C)(C)c1cc(NC(=O)CSc2nnc(NCc3ccccc3)s2)n(-c2ccccc2)n1 | 19µM* | 23µM* | -35% | -12% | 0% | -1%
CC(=O)N1CCCc2cc(S(=O)(=O)N3CCC(C(=O)NCc4ccccc4Cl)CC3)ccc21 | -3% | / | / | / | / | /
O=[N+]([O-])c1cccc(-c2cc(-c3cc(Br)ccc3O)[nH]n2)c1 | -11% | 16µM* | / | -10% | -1% | -3%
O=c1oc2cc(O)ccc2cc1-c1ccc2c(c1)OCCO2 | / | / | 18µM* | / | / | /
CCc1noc(C)c1C(=O)Nc1nc2c(C)cc(C)cc2s1 | 11µM* | 24% | / | 22% | -4% | -12%
COc1cccc(Nc2ncc3nc(-c4cc(F)cc(F)c4)c(=O)n(CCC#N)c3n2)c1 | / | / | -15% | / | / | /
Cn1cccc1/C=C1\SC(=S)N(Nc2ccccc2)C1=O | ? | ? | / | 9% | 17% | 12%
COc1ccc(Nc2cc(C(=O)NCCCN3CCOCC3)c3ccccc3n2)cc1 | ? | -1% | / | -5% | -1% | -2%
CSc1ncccc1C(=O)OCC(=O)NC(C)(C)C | 5% | -9% | 1% | 2% | -3% | -1%
CCOC(=O)Nc1cccc(NC(=O)c2ccccc2F)c1 | ? | -11% | -11% | -1% | -7% | -4%
CCOc1ccc(C(=O)Nc2ccc(C(=O)N3CCOCC3)cc2)c(OCC)c1 | 2% | 0% | / | -1% | 4% | 2%
C#CCCOC(=O)N1C2=NC(C(=O)OC)=C(C(=O)OC)[C@@H]3N(CC=C)c4ccccc4[C@]23C[C@H]1C(=O)OC | -3% | 11% | 4%[9.22 µM] | 1% | -6% | -1%
Cn1cccc1C(=O)OCc1csc(-c2ccccc2)n1 | 0.67µM* | ? | 11µM* | ? | 1.1µM* | 2.5µM*
SMILES | FLuc counter | ELG1 DNA repair | SMN2 splice enh | ELG1 genotoxic | Rab9 prom act | NPC1 promoter act
O=C(COC(=O)c1cccc(-n2cnnn2)c1)c1ccc(Br)cc1 | 6.7µM* | ? | / | ? | ? | ?
CCCN(CCC)C(=O)c1cc(-c2ccc3c(c2)OCO3)nc2ccccc12 | ? | 18µM* | -17% | -15% | -1% | -2%
Cc1ccc(CSCC(=O)N/N=C/c2cccc(OC3CSC3)c2)cc1 | 1% | ? | 7%[1.84 µM] | 1% | -3% | 1%
CC(C)(C)c1ccc(C(=O)Nc2nnc(C3=COCCO3)o2)cc1 | 21µM* | 11% | / | -3% | -2% | -3%
CC(C)(C)N1C(=O)c2ccc(C(=O)Nc3ccc(O)cc3)cc2C1=O | 13µM* | 11% | / | 13% | ? | ?
COc1ccc(NC(=O)CCCc2nc(-c3ccco3)no2)c(OC)c1 | -1% | / | / | / | / | /
O=C(Nc1cccc(Br)c1)c1ccc(OC2CSC2)cc1 | 2.7µM* | ? | 74% | 3.3µM* | 2.2µM* | ?
O=S(=O)(c1ccc(=S)[nH]c1)N1CCN(Cc2ccccc2)CC1 | / | 0% | / | 8% | / | /
Cc1cc(/C=N/Nc2nc(N)ncc2[N+](=O)[O-])c(C)n1-c1ccccc1F | 0.048µM* | ? | / | ? | -17% | ?
Cc1[nH]n(-c2ccccc2)c(=O)c1-c1ccc(Cl)cc1 | ? | 10% | -15% | -2% | 2% | 7%
O=C/C(=C\Nc1ccc(C(=O)N2CCOCC2)cc1)c1nc2ccccc2o1 | -6% | -5% | -16% | -7% | 1% | -3%
COc1ccc(-c2ccnc3nc(N4CCOCC4)nn23)cc1 | -3% | -23% | 13% | -2% | 0% | -3%
O=C(Nc1nnc(-c2ccncc2)o1)c1ccc(Br)s1 | ? | 8.2µM* | -61% | -7% | -6% | -2%
O=C1/C(=C/c2ccc(O)c([N+](=O)[O-])c2)SC(=S)N1Cc1ccccc1 | ? | 18µM* | -71% | -14% | -2% | -3%
COc1ccccc1N1CCN(C(=O)C2CCN(S(=O)(=O)c3cn(C)cn3)CC2)CC1 | -1% | / | / | / | / | /
COc1ccccc1N1C(=N)S/C(=C\c2ccc(-c3ccccc3C(=O)O)o2)C1=O | ? | 2% | -5% | 3% | -2% | -3%
O=C(O)c1cc(-c2ccc3c(c2)OCO3)nc2ccccc12 | 8.5µM* | ? | 14% | 4% | -7% | 9%
CCOC(=O)c1c(C)[nH]c(C)c1S(=O)(=O)N1CCC(C(=O)Nc2ccc(OCC)cc2)CC1 | 0% | / | / | / | / | /
CC(C)CNC(=O)COc1cccc(C(=O)NCc2ccccc2)c1 | 2% | 2% | -9% | 0% | -2% | 2%
COc1ccc(-c2nc3cccc(C)n3c2NCc2ccco2)cc1OC | 9.5µM* | ? | 21% | -12% | 4% | 6%
Cc1ccc(-c2c(CN3CCN(c4cc(C)ccc4C)CC3)csc2C)cc1 | -4% | / | / | / | / | /
